In ChEMBL document CHEMBL4513216, “Probing the Open Global Health Chemical Diversity Library for Multistage-Active Starting Points for Next-Generation Antimalarials” (ACS Infect Dis, 2020):
In all, about 69,000 compounds went through this assay and about 8,600 (12%) showed an effect of 50% or more. This excerpt belongs to a sample that is enriched for strong results.

system: Plasmodium berghei; test: Screen against P. berghei liver stage (PbLuc), transformed with Luciferase, at 10uM; format: functional, HepG2; settings: tested at 10 uM

Compound	INHIBITION
O=C1CCc2cc(NC(=O)N3CCCN(Cc4cccs4)CC3)ccc21	53.8%
Cn1cnc2c1C(COCc1ccccc1)N(Cc1ccncc1)CC2 (centres undefined)	15.9%
CCN(C(=O)COC)C(c1ccc(Cl)cc1)c1ccccn1 (centres undefined)	44.9%
Cc1ccc(O[C@@H]2C[C@H]3CN(c4ncc(F)cn4)CCN3C2)cc1	79.2%
COc1cccc(S(=O)(=O)CCN2CCn3c(C)nnc3C2)c1	-17%
O=C1COC2(CCN(CC3CCC3)CC2)CN1c1cncnc1	8.67%
Cc1ccc(-c2nc(CC(=O)NCC3CCCN(C(C)C)C3)cs2)o1 (centres undefined)	38.7%
CC(C)(C)OC(=O)N[C@@H]1C[C@@H](O)CN(C(=O)c2cccc(F)c2)C[C@H]1O	4.41%
CNc1oc(-c2ccc(OC)c(S(=O)(=O)N(C)C)c2)nc1C#N	8.46%
Cc1nc(C)n(CC2CCCN(CCC(=O)NC3CCCCC3)C2)n1 (centres undefined)	-4.16%
CC(SCc1ccc(Br)c2cccnc12)C(N)=O (centres undefined)	21.1%
O=C(NCC1CN(c2ncccn2)Cc2nccn2C1)c1cccnc1 (centres undefined)	-86.4%
CCOCC(=O)N1CCC(c2nccn2C)CC1	11.8%
Cn1nnnc1SCC1Cc2ccccc2O1 (centres undefined)	17.2%
O=C(CNc1ccccc1S(=O)(=O)C(F)F)NCc1ccco1	33.2%
Cc1ccc(N2CC[C@@H]3[C@@H]2CCN3Cc2ccsc2)nn1	51.2%
CC(C)C(C)n1nccc1NC(=O)Cn1cnc2ccccc21 (centres undefined)	-8.99%
CC(CNc1nccc(C(C)C)n1)Oc1cccnc1 (centres undefined)	24.3%
CC(C)Nc1ncnc2c1CCN(Cc1ccoc1)CC2	-22.1%
O=C(Nc1ccnc(OC2CCOC2)c1)c1ccccc1Cl (centres undefined)	65.3%
Cc1nnc(SCC(=O)NCC(c2ccccc2Cl)N(C)C)s1 (centres undefined)	-18.5%
COc1cccc(CNC(=O)c2nc3c(o2)CN(C(=O)N(C)C)C3)c1	48.2%
Cc1nc(CN2CCC3(CCN(Cc4cnn(C)c4)CC3)C2=O)cs1	-22.1%
Cc1sc2nc(C(F)(F)F)nc(N3CCN(C)CC3)c2c1C	65.8%
Cc1noc(C)c1CN1C[C@@H]2COC[C@H](C(=O)N3CCOCC3)[C@@H]2C1	13.6%
COc1ccc(C(=O)N2C[C@@H](NC(=O)N(C)C)[C@H](C(C)C)C2)c(OC)n1	54.6%

Compound	INHIBITION
CCOc1cc(NC(=O)N2CCC(c3nnc[nH]3)CC2)ccc1C	56.6%
Clc1cccc(Cl)c1CNCCOc1ccccn1	60%
c1coc(-c2nnc(CN3CCCC3Cn3cncn3)o2)c1 (centres undefined)	17.5%
CCCC1C=CCN1C(=O)c1cc(COc2ccccc2)[nH]n1 (centres undefined)	-1.49%
Cc1cc(-c2cnc(N3CCNC(=O)C3)nc2-c2ccoc2C)on1	14.7%
O=C(c1cc[nH]n1)N1CCC(F)(F)C2(CCN(c3ccccn3)C2)C1 (centres undefined)	37.8%
Cc1cc(CNc2cccc(C(=O)N(C)c3ccccc3)c2)no1	45%
Cc1nccn1CCC1CCCCN1Cc1ccc(O)cc1Cl (centres undefined)	1.37%
Cc1cc(CNC(=O)N2CCN(c3ccccc3)CC2)no1	14.2%
Cc1nc(=O)c(CC(=O)N2C[C@@H]3CC[C@H]2CN(C(=O)N(C)C)C3)c(C)[nH]1	0.547%
CN(C)C(=O)c1cn[nH]c1C1CCCN1Cc1cncn1C (centres undefined)	-11.3%
CC(C)[C@H]1COC(=O)N1CC(=O)N1CCCN(C(=O)c2ccoc2)CC1	52.1%
N#Cc1cccc(CN2CC3(CCCCN3c3cncnc3)CC2=O)c1 (centres undefined)	27.5%
Cc1noc(CN2CCN(c3cncc(Cl)n3)CC2)n1	5.05%
CN(CCCO)c1nc(-c2ccc(C(N)=O)cc2)nc2c1CCNC2	-3.3%
Cn1cc(C(=O)N(Cc2ccco2)Cc2cccs2)ccc1=O	34%
COc1cccc(CN2C[C@H]3CC[C@H]2C3)c1OCCN1CCOCC1	-14.5%
Cc1nn(C)c(C)c1NC(=O)CN1CCN(c2nccs2)C(C)C1 (centres undefined)	21.6%
CC(c1cccc(-c2nccn2CCc2ccccn2)c1)N(C)C (centres undefined)	36.5%
O=C(c1cnccn1)N1CCN2C[C@H](OCc3ccccn3)C[C@H]2C1	-0.182%
Cc1cccc(CN2CCC3(CCC(CC(=O)N(C)C)CC3)CC2)n1	23.1%
Cc1ccc(OCCSC2=NCCN2)cc1	32.5%
CN(C)CCO[C@H]1CN(Cc2cccc(C#N)c2)[C@@H]2COC[C@H]12	-46.9%
Cc1cnc(N2C[C@H]3CN(Cc4csc(C)n4)C(=O)[C@H]3C2)nc1	31.4%
OCCNC1CSCCc2ccccc21 (centres undefined)	-56.6%
CC(NCc1ccc(Cl)o1)c1nnc2n1CCCC2 (centres undefined)	15.1%

Compound	INHIBITION
Cn1nccc1CCC(=O)N1CCC(c2cnccn2)CC1	54.4%
CN(CC(F)(F)F)C(=O)CNC(=O)N1CCC(N2CCCC2)C1 (centres undefined)	30.9%
CCc1nnc(NCc2cccc(OC)c2OC)o1	50.2%
Cc1noc(CNC(=O)C2CSCCC(=O)N2)n1 (centres undefined)	61.6%
Cc1cccnc1CN1CCN(C(=O)c2ccn(C(C)(C)C)c2)CC1	45%
O=C1CCN(C(=O)NCC(c2ccccc2)c2ccccc2)CCN1	-61.4%
Cc1ccc(-c2nc(CSCCC(=O)NC(N)=O)co2)cc1	89.6%
Cc1ccc(NC2CCN(C(=O)c3ccc(Cl)cc3F)CC2)nn1	37.9%
O=S(=O)(CCNCc1cc(O)c2cc(F)ccc2n1)N1CCCC1	58.2%
CCc1nccn1C1CCCN(C(=O)c2cnn3ccc(C)nc23)C1 (centres undefined)	24.6%
CCN(CC)C(=O)CN1CCc2c(nc(C3CCNCC3)nc2NC)C1	-3.94%
CNC(=O)c1cnc(/C=C/c2ccc(OC)c(O)c2)s1	40.1%
NC(=O)COc1ccc(CNCc2ccc(F)c(F)c2)cc1	-33.2%
CN(C)CCN1CCOCC2(CCCN(C(=O)c3ccccn3)C2)C1 (centres undefined)	54.7%
CCc1ccc(CN2CCCCC2c2n[nH]cc2-c2cc(C)no2)cc1 (centres undefined)	66.6%
Cc1noc(C)c1CN1C[C@@H](N(C)Cc2ccco2)[C@H]2OCCC[C@H]21	20.6%
CC(C)Cc1nc(CNCc2cccc(N3CCCC3=O)c2)no1	-20.5%
CCc1c(C(=O)N2CCCC(N(C)C)C2)cnn1C(C)(C)C (centres undefined)	5.7%
COc1ccc(CNc2ncc(-c3cc(C)no3)c(C(C)C)n2)cc1	-5.71%
CC(NCc1cccc(C#N)c1)c1ccccn1 (centres undefined)	-21%
CNC(=O)[C@@H]1CCO[C@@H]2CCN(CCc3ccccc3)C[C@H]21	8.52%
Cc1ccc(CN2CCC3(CCCN3S(C)(=O)=O)CC2)s1	25.8%
COc1cc(I)c(Cl)cc1C(=O)N(C)CC(C)(C)O	29%
NCC1CCN(C2CCN(c3ccc(-c4ccco4)cc3)CC2)C1 (centres undefined)	92.8%
Cc1nc(CN2C(=O)C[C@H]3[C@H]2CCN3C2CCOC2)cs1 (some centres undefined)	-43.1%
Cc1nc2c(NCC(C)N(C)c3ccccc3)ncnc2o1 (centres undefined)	67.7%

Compound	INHIBITION
O=C1C[C@@H]2CC[C@H](CN1)N2C(=O)CCc1ccc2c(c1)OCO2	17.6%
CCOc1cc(-c2cc(=O)n3c(n2)CCCCC3)ccc1O	-6.09%
CCOc1cc(CN(C)CCCO)ccc1OC(F)F	31.4%
OC1(CN2CCCC2)CCCN(c2ncnc3[nH]cnc23)C1 (centres undefined)	13.9%
O=C(NCc1ccco1)[C@H]1CC[C@@H]2[C@@H](CCN2Cc2cccnc2)O1	-66%
c1cncc(-c2noc(CN3CCCCC3Cn3cccn3)n2)c1 (centres undefined)	33.8%
COc1ccc(C)cc1-c1csc(N)c1C#N	1.86%
O=S(=O)(Cc1ccccc1)NCCc1nnc2n1CCC2	31.9%
CS(=O)(=O)NC[C@@H]1OC[C@H]2CN(C(=O)c3ccccn3)CC[C@H]21	-2.17%
CC1CN(C)CCN1C(=O)c1ccn(-c2ccccc2)n1 (centres undefined)	63.5%
CCc1ccc(C(=O)N2CCN(Cc3ccc(F)cc3)CC2)s1	68.5%
Cc1nc(C)n(CC2CCCN(Cc3noc(C)n3)C2)n1 (centres undefined)	56.6%
COCCN1CCC(c2nc3cc(C)ccc3[nH]2)CC1	15.5%
CC(C(=O)N1CCC(Nc2cccnn2)CC1)n1ccnc1 (centres undefined)	23.4%
CC(C)OCc1ncn2c1CN(Cc1nccs1)CCC2	46.2%
CN(C)CC1CSCCCN1C(=O)c1cccc(C(F)(F)F)c1 (centres undefined)	4.35%
CC1c2ncc(COCC3CC3)n2CCN1C(=O)c1ccnnc1 (centres undefined)	-27%
CCn1ncc(Nc2[nH]cnc3nc(C)nc2-3)c1C	9%
Cc1cc(CNC2(CO)CCOCC2)ccc1Br	18.6%
CN(C)C(=O)N1CCN(C(=O)c2ccn3ccnc3c2)CC1	7.97%
CCOCc1ccccc1NC(=O)NC1CCN(CC(F)(F)F)C1 (centres undefined)	38.3%
CC(C)=CCN1CCN(Cc2cc(C)c(O)c(C)c2)CC1CCO (centres undefined)	51.3%
CCC(CO)N(C/C(C)=C/c1ccco1)Cc1ccccn1 (centres undefined)	8.64%
CCCC(=O)N1CCc2nc3cc(OC)c(OC)cc3c(=O)n2CC1	44.1%
COC(=O)c1ccc(-c2noc(CN(CCO)Cc3cccs3)n2)cc1	51%
CNc1nc2cn(CCc3ccc(C)cc3)c(=O)c-2c[nH]1	3.52%
